# Experimental data published in PubChem BioAssay (NCI).
# About 83,000 compounds went through this panel and 20% of them were active in at least one assay; those are over-represented in the sample as a whole.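 Growth was measured after 48 h exposure to one concentration of compound in 96-well plates. Values under 10 count as active.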 The source made the active and inactive calls.
# System: NCI-H23 lung
# Assay: NCI-60 one-dose screen, 48 h (100 = growth as untreated, 0 = no growth, -100 = all killed)
# Conditions: 10 µM unless noted
row,Compound,growth
1,O=c1[nH]c(=O)n(Cc2ccc(F)cc2)cc1F,105% [50 µM] (inactive)
2,CC(=O)Nc1ccccc1-c1n[nH]c(=O)[nH]c1=O,102% (inactive)
3,CCOC(=O)c1[nH]c2cc(Cl)ccc2c1[C@@H](C(=O)NC(C)(C)C)N(CC)C(=O)CCCCC#Cc1cccc2c1CN(C1CCC(=O)NC1=O)C2=O (stereo partly drawn),59.4% (inactive)
4,NS(=O)(=O)c1ccc(C(=O)N/N=C(\CS(=O)(=O)c2ccccc2)c2cc3cc(Br)ccc3o2)cc1,80.7% (inactive)
5,O=C1Nc2ccc(Cl)cc2/C1=N/N=C(c1ccccc1)c1ccccc1,93.9% (inactive)
6,Cc1c(C(=O)Nc2nc(-c3ccccc3)cs2)nnn1-c1cccc2ccccc12,33% [50 µM] (inactive)
7,COc1ccc(NS(=O)(=O)c2ccc(-c3cnc(C4CC4)o3)cc2)cc1,71.9% (inactive)
8,O=c1[nH]c(-c2ccncc2)nc2sc3c(c12)CCCCCC3,88.5% (inactive)
9,CC(C)OC1=C(Cl)C(=O)c2ccccc2C1=O,81.8% (inactive)
10,O=c1nc(NO)[nH]c(=O)n1Cc1ccccc1,105% (inactive)
11,COc1c(O)c2c3c(c1OC)-c1ccccc1CC3N(S(=O)(=O)c1ccc(C)cc1)CC2 (stereo not drawn),41.2% (inactive)
12,Fc1c[c-]c(-c2ccccn2)c(F)c1.Fc1c[c-]c(-c2ccccn2)c(F)c1.[Cl][Pt+].[Cl][Pt+].c1ccc([PH+](C[PH+](c2ccccc2)c2ccccc2)c2ccccc2)cc1,-6.3% (active)
13,O=C(c1ccc2ncc(-c3nc(NC4CC4)ncc3F)n2c1)N1CCOCC1,42.5% (inactive)
14,CCN1CCN(C(=S)SCC(=O)Nc2nc3ccc(OC)cc3s2)CC1,100% (inactive)
15,COc1ccc(-c2nc3sc(C)nn3c2-c2nc3cc(C)c(C)cc3[nH]2)cc1,93.9% (inactive)
16,CCCCC1COc2cccc3c(SCC(=O)N(C)c4cccc5ccccc45)cc[n+]1c23 (stereo not drawn),104% (inactive)
17,O=C1NC(=O)C(CSc2ccccc2)(c2ccccc2)N1 (stereo not drawn),97.7% (inactive)
18,O=C1c2ccccc2-c2nnc(-c3ccc(Br)cc3)cc21,47% (inactive)
19,O=c1c2cc(F)ccc2oc2c(NCCNCCO)nc3ccccc3c12,53% (inactive)

row,Compound,growth
1,CCCCCn1c(=N)n(CC(O)COc2cccc(C)c2)c2ccccc21 (stereo not drawn),7.8% (active)
2,Cc1ccccc1-n1nnc(C(=O)Nc2ccc(-c3ccccc3)cn2)c1C,38.1% [50 µM] (inactive)
3,O=C(N/N=C/c1ccc(OC(F)F)c(OC2CCCC2)c1)c1cnn2c1NC(c1ccccc1)C2 (stereo not drawn),97.5% (inactive)
4,O=C(NCc1ccc(F)cc1)C1CN(c2ccc(Cl)cc2)N(c2ccc(Cl)cc2)C1=O (stereo not drawn),78.8% (inactive)
5,O=C1CCC(N2Cc3c(C#CCCCNC(=O)c4cc5c(o4)C(=O)c4ccccc4C5=O)cccc3C2=O)C(=O)N1 (stereo not drawn),-80.1% (active)
6,Nc1cccc2c(=S)c3ccccc3[nH]c12,95.9% (inactive)
7,Cc1ccc(NS(=O)(=O)c2ccc(-c3cnc(C4CC4)o3)cc2)cc1,58.8% (inactive)
8,N#Cc1c(-c2cccc(F)c2)cc(-c2ccc(Br)s2)[nH]c1=O,84.9% (inactive)
9,O=C1c2ccccc2-c2cn(Cc3ccccc3)c3cccc(c23)C1c1cccnc1 (stereo not drawn),45.5% (inactive)
10,COc1cc2cc(Oc3ccc(NC(=O)Nc4cccc(C(F)(F)F)c4)cc3)c(C)nc2cc1OCCN1CCCCC1,-75.4% (active)
11,CCC(=O)Nc1nnc(Cc2ccc(OC)c(OC)c2)s1,60.4% (inactive)
12,O=c1[nH]c(=S)c2c(n1CCCO)CCC2,99.8% (inactive)
13,CC(C)(C)[Si](C)(C)OC1[C@@H](COC(=O)NC(=O)CCl)O[C@@H](n2cnc3c(N)ncnc32)[C@H]1O[Si](C)(C)C(C)(C)C (stereo partly drawn),-45% (active)
14,Cc1ccccc1-n1nnc(C(=O)Nc2nc(-c3ccccc3)c(-c3ccccc3)s2)c1C,76.3% [50 µM] (inactive)
15,Oc1ccc2ccccc2c1C1NN=C(c2ccccc2)S1 (stereo not drawn),35% (inactive)
16,CCCCCCCC/C=C\CCCCCCCCOc1cccc(CC(=O)NCC[N+]2(C)CCOCC2)c1,90.4% (inactive)
17,CCC(C)Oc1cc(/C=N/NC(=O)c2cnn3c2NC(c2ccccc2)C3)ccc1OC (stereo not drawn),58% (inactive)
18,COc1ccc(OC2=CC(=O)c3ccc(C)nc3C2=O)cc1,65.7% (inactive)
19,COc1ccc(/C=C2\SC(=O)N(CN3CCN(c4cc5c(cc4F)c(=O)c(C(=O)O)cn5C4CC4)CC3)C2=O)cc1,96.9% (inactive)
